Experimental data as given in PubChem BioAssay (NCI).
The panel holds about 79,000 compounds, 15% with a hit somewhere; the sample as a whole holds those more often. Values without a mark were called inactive. Calls of active or inactive are those of the source. Rule as the data show it: active = growth inhibition above about 70%; inactive = the rest.

Tests used:
[1] = NCI Yeast Anticancer Drug Screen. Data for the rad50 strain (AID 155);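 also: 0% = growth of vehicle-only cultures of the same strain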; conditions: S. cerevisiae rad50 strain growth inhibition; at 50.0 µM; stronger effect = higher value
Summary of the method: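 Relative growth inhibition (compound vs vehicle) was measured in yeast with a defined repair-gene alteration.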

[2] = NCI Yeast Anticancer Drug Screen. Data for the mec2-1 strain (AID 157); conditions: S. cerevisiae mec2-1 strain, at 50.0 µM, stronger effect = higher value
Summary of the method: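 Test agents were screened against the mec2-1 yeast strain, with defined DNA repair or cell cycle alteration. Growth was scored as inhibition against vehicle-only controls.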

[3] = NCI Yeast Anticancer Drug Screen. Data for the sgs1 mgt1 strain (AID 161);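 also: 0% = growth of cultures given vehicle only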; conditions: S. cerevisiae sgs1 mgt1 strain, at 50.0 µM, stronger effect = higher value
Summary of the method: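 Inhibition of yeast growth, normalised to vehicle-treated controls, is reported for a strain bearing genetic alterations in DNA damage repair.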

[4] = NCI Yeast Anticancer Drug Screen. Data for the cln2 rad14 strain (AID 165);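 also: 0% = growth equal to vehicle treated cultures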; conditions: S. cerevisiae cln2 rad14 strain, at 50.0 µM, stronger effect = higher value
Summary of the method: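 Growth of compound-exposed yeast (cln2 rad14 genotype) measured and expressed as inhibition relative to vehicle.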

[5] = NCI Yeast Anticancer Drug Screen. Data for the bub3 strain (AID 167); conditions: S. cerevisiae bub3 mutant strain, at 50.0 µM, stronger effect = higher value
Summary of the method: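 Screening used yeast with an engineered genetic alteration affecting cell cycle control. Compound-exposed cultures were compared with vehicle cultures, and reduced growth was taken as inhibition.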

[6] = NCI Yeast Anticancer Drug Screen. Data for the mlh1 rad18 strain (AID 175); conditions: S. cerevisiae mlh1 rad18 strain growth inhibition; at 50.0 µM; stronger effect = higher value
Summary of the method: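 In this whole-cell yeast screen, a strain with altered DNA damage repair is challenged with compound, and its growth is measured against matched vehicle-treated controls.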

Compound	growth inhibition [1]	growth inhibition [2]	growth inhibition [3]	growth inhibition [4]	growth inhibition [5]	growth inhibition [6]
CCCCOC(=O)C12CCCCC1O2 (stereo unspecified)	-29.1%	-29.9%	-12.8%	2.55%	-29.1%	-0.55%
SC1c2cc(Cl)ccc2-c2c(Cl)cc(Cl)cc21 (stereo unspecified)	-2.7%	3.35%	-6.05%	9.1%	10.6%	-11.8%
CCCCc1ccncc1	5.3%	4.55%	18.6%	-25.9%	8.55%	19.6%
CC(=O)c1ccccc1NC(=O)C(=O)C(C(=O)c1ccccc1-c1ccccc1)C1OC(=O)c2ccccc21 (stereo unspecified)	25%	2.95%	8.3%	-49.8%	-1.35%	11.3%
O=C1OC(=O)C2C3C=CC(C3)C12 (stereo unspecified)	17.2%	-5.35%	23.1%	-20.4%	-1.45%	21.4%
CC1CCCCC12COC(O)CO2 (stereo unspecified)	-22.5%	-23.4%	-19.1%	-11.7%	-24.1%	-31.9%
CCOC(=O)CCc1c(C)c2c(OC(C)=O)cc(OC(C)=O)cc2oc1=O	31.6%	0.9%	17.4%	13.4%	-1.05%	2.4%
CCCC(O)CO (stereo unspecified)	5.55%	1.9%	0.15%	-0.6%	-0.5%	40.2%
COc1c2c(cc3c1-c1c(cc4c(c1OC)OCO4)CC(C)C(C)C3)OCO2 (stereo unspecified)	12.4%	24.4%	21%	15.2%	40.1%	29.6%
NNc1c(F)c(F)c2c(F)c(F)c(F)c(F)c2c1F	97.8% (active)	96.5% (active)	95.5% (active)	94.5% (active)	97.7% (active)	97.5% (active)
CCOC(=O)C(=O)OCC	24.9%	-1.05%	-19.1%	-3.7%	29.8%	13.8%
Nc1ccc(Cc2ccc(N)c(Br)c2)cc1Br	-0.75%	13.9%	25.1%	-19.3%	-14.8%	32.4%
COc1c(Cl)cc(NC(=S)C#N)cc1Cl	20.2%	20%	15.2%	39.6%	15.4%	-30.9%
OCC1NC(CO)C(O)C1O (stereo unspecified)	6.5%	8.1%	6.5%	1.05%	9.2%	11.2%
Cc1c(/C=N/N(C)C)oc2c1cc(O)c1ncccc12	2.95%	-4.4%	20.4%	-1.9%	4.65%	2.35%
Cc1onc(-c2ccccc2Cl)c1-c1nc2ccccc2c(=O)o1	94.1% (active)	97% (active)	98.5% (active)	93.2% (active)	96.8% (active)	93.5% (active)
COc1cc2c(cc1OC)C1CCc3ccccc3CN1CC2 (stereo unspecified)	0.7%	-25.5%	-6.85%	8.95%	-15.8%	3.15%
CC(C)CN(CC(C)C)C(=O)CCl	-3.1%	-0.3%	14.1%	-15.9%	6%	-1.65%
CC1(C)SC(N=C=Nc2ccccc2)CN1C=O (stereo unspecified)	8.55%	1.85%	-14.4%	-10.1%	9.5%	-0.4%
Nc1nc2c(c(-c3ccc(F)cc3)n1)COC/C2=C\c1ccc(F)cc1	31.5%	24%	15.2%	22.1%	40.8%	19.6%
CC1(C)N=C(N)N=C(N)N1c1cccc(OCCCOc2ccc([N+](=O)[O-])cc2)c1	-31.9%	-23.6%	-17.1%	-44.9%	-7.8%	-26.4%
